Data: the supplement of paper PMC10849652
Of roughly 7,900 targets only a part is listed; those with a hit were picked by preference. About 0.6% of all pairs of compound and target were hits.

What was measured:
Assay in all cases: log2 fold change, soluble protein after heating vs DMSO (PISA); higher = thermal stabilisation; K562 cells, 10 uM, 30 min; active = over 0.2 and 3.5 SD of the protein, either way, in both replicates (recomputed)
[1] = compound: C#Cc1cccc(Nc2ncnc3cc(OCCOC)c(OCCOC)cc23)c1 [erlotinib]
How it was run: (§1)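 K562 cells at 2×10^6 cells/mL were given 10 μM compound for 30 min. Aliquots then went through 3 min of heating across 48°C-58°C, were pooled, and were extracted in PBS with 0.5% NP-40 at 4°C, and the supernatant after 21,000xg for 90 min was quantified by TMTpro 16plex LC-MS/MS with channel sums equalised. Thermal stability relative to control samples, from duplicates, is given as log2 fold change.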

[2] = compound: C/C(=N\NC(=O)C1=CC(=CC=C1)S(=O)(=O)N2CCOCC2)/C3=C(C=CC(=C3)Cl)O
How it was run: as §1

[3] = compound: C1=CC(=C(C=C1Cl)C2=NC3=NC=CN=C3C(=N2)NC4=CC=NC=C4)F
How it was run: as §1

[4] = compound: C1=CC(=CC=C1C2=NC3=C(N2)C=C(C=C3)C(=O)N)OC4=CC=C(C=C4)Cl
How it was run: as §1

[5] = compound: C1=CC2=C(C=CC(=C2)/C=C\3/C(=O)NC(=NCC4=CC=CS4)S3)N=C1
How it was run: as §1

[6] = compound: C1=CC2=NC=CN=C2C=C1/C=C/3\C(=O)NC(=O)S3
How it was run: as §1

[7] = compound: C1=CC=C(C=C1)C2=NC(=C(N2)C3=CC=NC=C3)C4=CC(=C(C=C4)Cl)O
How it was run: as §1

[8] = compound: C1=CC=C2C(=C1)C3=NNC4=CC=CC(=C43)C2=O
How it was run: as §1

[9] = compound: C1CCN(C1)C(=O)NC2=CC=CC(=C2)NC3=NC=C(C(=N3)NCCC4=CN=CN4)Br
How it was run: as §1

[10] = compound: C1CN(CCC1(CC2=CC=C(C=C2)Cl)N)C3=NC=NC4=C3C=CN4
How it was run: as §1

Measured: log2 fold change

DDX5 (UniProt P17844)
UniProt P17844, sequence (P17844 whole entry, looked up): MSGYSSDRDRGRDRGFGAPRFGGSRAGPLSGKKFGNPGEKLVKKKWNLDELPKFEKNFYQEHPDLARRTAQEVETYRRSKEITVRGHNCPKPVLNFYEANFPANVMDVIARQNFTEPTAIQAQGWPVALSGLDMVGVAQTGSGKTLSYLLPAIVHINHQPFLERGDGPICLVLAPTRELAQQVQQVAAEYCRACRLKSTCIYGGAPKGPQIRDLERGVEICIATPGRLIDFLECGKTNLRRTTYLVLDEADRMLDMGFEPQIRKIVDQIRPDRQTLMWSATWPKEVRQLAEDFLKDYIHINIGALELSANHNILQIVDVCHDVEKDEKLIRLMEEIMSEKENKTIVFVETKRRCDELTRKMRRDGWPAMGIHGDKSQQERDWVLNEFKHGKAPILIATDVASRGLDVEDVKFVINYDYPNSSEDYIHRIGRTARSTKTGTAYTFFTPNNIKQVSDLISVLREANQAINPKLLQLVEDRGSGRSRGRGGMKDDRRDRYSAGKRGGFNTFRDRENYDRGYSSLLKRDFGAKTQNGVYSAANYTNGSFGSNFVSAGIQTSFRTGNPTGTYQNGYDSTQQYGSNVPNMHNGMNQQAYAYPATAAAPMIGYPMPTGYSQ
inactive: [1] 0.13 | [2] 0.101 | [3] 0.072 | [4] 0 | [5] -0.003 | [6] -0.046 | [7] 0.059 | [8] -0.032 | [9] -0.061 | [10] -0.127

FAM114A2 (UniProt Q9NRY5)
inactive: [1] -0.001 | [2] 0.051 | [3] 0.055 | [4] -0.002 | [5] 0.008 | [6] 0.067 | [7] -0.018 | [8] -0.04 | [9] -0.002 | [10] -0.021

EXOSC10 (UniProt Q01780)
active: [2] -0.86
inactive: [1] 1.07 | [3] 0.136 | [4] 0.008 | [5] 0.078 | [6] -0.101 | [7] -0.444 | [8] -0.055 | [9] 0.052 | [10] 0.067

ESS2 (UniProt Q96DF8)
inactive: [1] -0.057 | [2] -0.05 | [3] -0.013 | [4] 0.046 | [5] -0.083 | [6] 0.04 | [7] -0.055 | [8] -0.071 | [9] -0.008 | [10] 0.096

EHBP1L1 (UniProt Q8N3D4)
UniProt Q8N3D4, sequence (Q8N3D4 whole entry, looked up): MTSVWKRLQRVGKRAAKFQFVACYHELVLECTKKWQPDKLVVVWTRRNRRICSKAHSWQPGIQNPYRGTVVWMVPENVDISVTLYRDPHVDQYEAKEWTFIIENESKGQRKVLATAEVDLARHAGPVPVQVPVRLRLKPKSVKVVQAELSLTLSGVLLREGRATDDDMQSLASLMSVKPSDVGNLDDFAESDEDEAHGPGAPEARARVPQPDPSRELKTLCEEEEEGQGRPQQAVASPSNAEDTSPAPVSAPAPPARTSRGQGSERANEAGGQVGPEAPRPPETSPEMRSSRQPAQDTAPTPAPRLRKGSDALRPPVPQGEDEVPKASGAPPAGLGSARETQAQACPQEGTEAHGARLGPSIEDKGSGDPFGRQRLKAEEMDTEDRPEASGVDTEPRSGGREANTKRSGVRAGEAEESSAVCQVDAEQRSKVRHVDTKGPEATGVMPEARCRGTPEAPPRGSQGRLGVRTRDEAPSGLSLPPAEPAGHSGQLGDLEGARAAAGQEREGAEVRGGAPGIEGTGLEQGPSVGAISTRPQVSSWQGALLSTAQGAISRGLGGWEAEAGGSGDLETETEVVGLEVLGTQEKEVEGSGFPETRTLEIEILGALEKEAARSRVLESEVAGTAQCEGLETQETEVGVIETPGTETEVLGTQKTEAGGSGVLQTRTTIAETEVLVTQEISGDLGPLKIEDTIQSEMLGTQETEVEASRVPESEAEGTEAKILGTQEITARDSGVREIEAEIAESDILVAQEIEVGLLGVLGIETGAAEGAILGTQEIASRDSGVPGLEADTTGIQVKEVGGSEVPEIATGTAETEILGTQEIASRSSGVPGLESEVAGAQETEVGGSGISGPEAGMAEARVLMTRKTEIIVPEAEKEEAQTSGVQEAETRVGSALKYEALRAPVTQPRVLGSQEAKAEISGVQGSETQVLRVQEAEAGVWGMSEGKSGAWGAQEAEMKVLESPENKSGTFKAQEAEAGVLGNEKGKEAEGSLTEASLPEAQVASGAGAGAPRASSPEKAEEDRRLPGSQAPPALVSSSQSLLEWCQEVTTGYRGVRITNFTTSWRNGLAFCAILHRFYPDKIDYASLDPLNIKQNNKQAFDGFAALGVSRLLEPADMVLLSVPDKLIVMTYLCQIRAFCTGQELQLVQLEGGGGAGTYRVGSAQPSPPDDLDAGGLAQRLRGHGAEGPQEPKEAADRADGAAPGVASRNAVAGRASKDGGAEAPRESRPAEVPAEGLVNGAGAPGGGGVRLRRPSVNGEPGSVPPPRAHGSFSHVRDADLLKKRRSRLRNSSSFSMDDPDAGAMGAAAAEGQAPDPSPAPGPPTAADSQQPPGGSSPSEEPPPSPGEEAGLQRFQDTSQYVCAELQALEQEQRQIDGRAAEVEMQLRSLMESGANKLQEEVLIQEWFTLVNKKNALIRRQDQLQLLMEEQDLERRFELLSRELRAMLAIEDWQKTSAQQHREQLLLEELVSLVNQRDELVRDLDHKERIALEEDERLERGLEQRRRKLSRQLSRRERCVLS
inactive: [1] -0.005 | [2] 0.088 | [3] 0.06 | [4] -0.005 | [5] 0.057 | [6] 0.026 | [7] -0.013 | [8] -0.03 | [9] -0.1 | [10] -0.116

DNAJB1 (UniProt P25685)
inactive: [1] 0.005 | [2] 0.017 | [3] 0.012 | [4] 0.008 | [5] 0.024 | [6] 0.053 | [7] 0.024 | [8] -0.025 | [9] -0.019 | [10] 0.009

DPYSL2 (UniProt Q16555)
inactive: [1] -0.02 | [2] -0.104 | [3] 0.099 | [4] 0.072 | [5] 0.074 | [6] 0.003 | [8] 0.055 | [9] -0.044 | [10] 0.14

EMD (UniProt P50402)
inactive: [1] 0.025 | [2] 0.002 | [3] -0.078 | [4] 0.056 | [5] 0.008 | [6] 0.033 | [7] -0.011 | [8] -0.072 | [9] 0.031 | [10] 0.074

EEF1G isoform 2 (UniProt P26641)
inactive: [1] -0.051 | [2] 0.062 | [3] -0.009 | [4] -0.016 | [5] -0.036 | [6] -0.021 | [7] 0.083 | [8] 0.012 | [9] 0.001 | [10] -0.031

ELAC1 (UniProt Q9H777)
inactive: [1] 0.035 | [2] -0.068 | [3] 0.04 | [4] -0.061 | [5] 0.041 | [8] -0.021

DHX16 (UniProt O60231)
inactive: [1] 0.01 | [2] 0.05 | [3] 0.224 | [4] 0.027 | [5] 0.007 | [6] -0.01 | [7] 0.014 | [8] 0.013 | [9] -0.044 | [10] 0.024

FAM117B (UniProt Q6P1L5)
inactive: [1] 0.088 | [2] 0.053 | [3] -0.134 | [4] 0.079 | [5] 0.098 | [7] 0.151 | [8] 0.099 | [9] 0.165 | [10] 0.09

DYNC1LI2 (UniProt O43237)
inactive: [1] 0.035 | [2] -0.147 | [3] -0.257 | [4] -0.012 | [5] -0.04 | [6] -0.073 | [7] -0.061 | [8] 0.049 | [9] 0.035 | [10] -0.052

EIF2AK3 (UniProt Q9NZJ5)
UniProt Q9NZJ5, sequence (Q9NZJ5 whole entry, looked up): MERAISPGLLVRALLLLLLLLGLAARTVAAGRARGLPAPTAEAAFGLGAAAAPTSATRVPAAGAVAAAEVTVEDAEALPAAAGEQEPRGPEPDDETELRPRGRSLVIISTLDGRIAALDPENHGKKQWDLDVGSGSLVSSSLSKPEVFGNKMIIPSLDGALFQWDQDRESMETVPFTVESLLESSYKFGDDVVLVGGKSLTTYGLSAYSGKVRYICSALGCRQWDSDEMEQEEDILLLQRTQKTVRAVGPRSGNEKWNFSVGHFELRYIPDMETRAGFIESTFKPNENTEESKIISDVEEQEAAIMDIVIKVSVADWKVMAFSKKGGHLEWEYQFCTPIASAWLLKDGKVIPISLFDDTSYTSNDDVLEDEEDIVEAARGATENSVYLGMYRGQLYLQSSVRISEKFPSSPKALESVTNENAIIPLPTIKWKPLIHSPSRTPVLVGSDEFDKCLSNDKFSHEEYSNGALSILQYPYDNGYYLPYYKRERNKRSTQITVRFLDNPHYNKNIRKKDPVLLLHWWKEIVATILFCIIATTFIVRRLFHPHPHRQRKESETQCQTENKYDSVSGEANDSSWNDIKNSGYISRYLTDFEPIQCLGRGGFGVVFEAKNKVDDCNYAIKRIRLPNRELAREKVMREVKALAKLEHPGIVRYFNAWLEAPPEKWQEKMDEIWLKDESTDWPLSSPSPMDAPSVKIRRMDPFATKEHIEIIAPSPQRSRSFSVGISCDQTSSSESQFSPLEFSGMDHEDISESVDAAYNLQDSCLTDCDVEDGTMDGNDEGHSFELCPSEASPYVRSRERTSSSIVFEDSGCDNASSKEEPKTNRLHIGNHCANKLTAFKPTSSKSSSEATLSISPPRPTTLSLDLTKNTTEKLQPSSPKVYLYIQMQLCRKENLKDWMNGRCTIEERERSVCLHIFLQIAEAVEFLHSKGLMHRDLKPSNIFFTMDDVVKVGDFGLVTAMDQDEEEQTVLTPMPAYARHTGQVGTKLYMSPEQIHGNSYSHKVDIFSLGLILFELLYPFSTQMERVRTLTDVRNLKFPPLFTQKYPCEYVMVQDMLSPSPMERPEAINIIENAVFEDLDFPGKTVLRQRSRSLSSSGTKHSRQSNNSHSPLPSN
inactive: [1] 0.056 | [2] 0.022 | [3] 0.091 | [4] -0.222 | [5] 0.421 | [6] -0.311 | [8] -0.016 | [9] 0.148 | [10] 0.075

DENND10 (UniProt Q8TCE6)
inactive: [1] -0.01 | [2] -0.005 | [3] -0.049 | [4] -0.08 | [5] -0.051 | [6] 0.018 | [7] 0 | [8] -0.04 | [9] 0.063 | [10] 0.083

EOGT (UniProt Q5NDL2)
inactive: [1] -0.058 | [2] -0.018 | [3] -0.032 | [4] 0.002 | [5] -0.026 | [6] -0.016 | [7] -0.032 | [8] 0.032 | [9] 0.004 | [10] 0.04

EIF3J isoform 2 (UniProt O75822)
UniProt O75822, sequence (O75822 whole entry, looked up): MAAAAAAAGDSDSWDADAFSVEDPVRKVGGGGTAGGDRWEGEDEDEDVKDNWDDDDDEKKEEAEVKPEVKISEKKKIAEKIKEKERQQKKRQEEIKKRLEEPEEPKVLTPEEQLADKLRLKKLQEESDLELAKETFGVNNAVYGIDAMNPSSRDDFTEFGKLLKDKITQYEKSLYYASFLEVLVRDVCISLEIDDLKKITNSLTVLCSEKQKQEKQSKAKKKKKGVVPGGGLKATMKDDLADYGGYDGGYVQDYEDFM
inactive: [1] 0.094 | [2] -0.093 | [3] 0.029 | [4] 0.005 | [5] 0.14 | [6] -0.042 | [8] -0.138 | [9] 0.143 | [10] 0

DAXX (UniProt Q9UER7)
UniProt Q9UER7, sequence (Q9UER7 whole entry, looked up): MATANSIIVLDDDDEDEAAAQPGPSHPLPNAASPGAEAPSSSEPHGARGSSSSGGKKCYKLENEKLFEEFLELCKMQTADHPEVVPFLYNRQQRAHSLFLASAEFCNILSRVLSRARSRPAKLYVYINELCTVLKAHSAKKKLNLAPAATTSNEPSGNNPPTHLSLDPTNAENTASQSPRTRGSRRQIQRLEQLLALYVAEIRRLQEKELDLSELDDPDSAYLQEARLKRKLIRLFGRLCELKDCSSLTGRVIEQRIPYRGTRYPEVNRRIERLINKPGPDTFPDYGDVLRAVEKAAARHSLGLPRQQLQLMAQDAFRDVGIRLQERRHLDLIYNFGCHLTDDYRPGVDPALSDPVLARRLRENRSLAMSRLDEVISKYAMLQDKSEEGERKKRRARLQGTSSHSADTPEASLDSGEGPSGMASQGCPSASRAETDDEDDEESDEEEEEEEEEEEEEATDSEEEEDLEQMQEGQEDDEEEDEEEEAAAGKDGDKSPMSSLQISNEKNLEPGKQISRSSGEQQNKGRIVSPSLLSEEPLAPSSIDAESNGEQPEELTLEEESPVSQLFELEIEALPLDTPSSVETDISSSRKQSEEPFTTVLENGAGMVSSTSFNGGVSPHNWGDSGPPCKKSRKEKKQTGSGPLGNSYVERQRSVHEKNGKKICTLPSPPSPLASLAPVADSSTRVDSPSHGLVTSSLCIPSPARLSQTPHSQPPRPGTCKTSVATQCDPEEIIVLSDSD
inactive: [1] 0.212 | [4] 0.037 | [5] 0.072 | [6] 0.012 | [7] 0.055 | [8] 0.009 | [9] -0.148 | [10] 0.224
active: [2] -0.662

CYB561A3 isoform 2 (UniProt Q8NBI2)
inactive: [1] -0.021 | [2] -0.016 | [4] 0.02 | [5] -0.005 | [6] 0.114 | [7] 0.043 | [8] -0.034 | [9] -0.01 | [10] 0.069

EXOC4 (UniProt Q96A65)
inactive: [1] 0.131 | [2] 0.159 | [3] 0.044 | [4] -0.071 | [5] 0.09 | [6] 0.033 | [7] -0.036 | [8] -0.018 | [9] -0.02 | [10] -0.083

DDX39A (UniProt O00148)
inactive: [1] 0.038 | [2] 0.027 | [3] 0.031 | [4] -0.03 | [5] -0.026 | [6] -0.068 | [7] -0.026 | [8] -0.059 | [9] -0.007 | [10] -0.019

DDX27 (UniProt Q96GQ7)
inactive: [1] 0.104 | [2] -0.116 | [3] -0.287 | [4] 0.015 | [5] 0.059 | [7] -0.039 | [8] 0.025 | [9] -0.064 | [10] -0.259

ELOC (UniProt Q15369)
inactive: [1] -0.055 | [2] 0.124 | [3] 0.066 | [4] 0.017 | [5] 0.117 | [6] 0.048 | [7] 0.075 | [8] 0.009 | [9] -0.016 | [10] -0.024

ELF1 (UniProt P32519)
inactive: [1] -0.016 | [2] -0.052 | [3] 0.068 | [4] 0.028 | [5] -0.003 | [7] 0.082 | [8] -0.091 | [9] 0.013 | [10] -0.092

EFL1 (UniProt Q7Z2Z2)
inactive: [1] 0 | [2] 0.051 | [3] 0.027 | [4] 0.002 | [5] 0.013 | [6] 0.002 | [7] 0.053 | [8] 0.043 | [9] 0.027 | [10] 0.013

CTSH (UniProt P09668)
UniProt P09668, sequence (P09668 whole entry, looked up): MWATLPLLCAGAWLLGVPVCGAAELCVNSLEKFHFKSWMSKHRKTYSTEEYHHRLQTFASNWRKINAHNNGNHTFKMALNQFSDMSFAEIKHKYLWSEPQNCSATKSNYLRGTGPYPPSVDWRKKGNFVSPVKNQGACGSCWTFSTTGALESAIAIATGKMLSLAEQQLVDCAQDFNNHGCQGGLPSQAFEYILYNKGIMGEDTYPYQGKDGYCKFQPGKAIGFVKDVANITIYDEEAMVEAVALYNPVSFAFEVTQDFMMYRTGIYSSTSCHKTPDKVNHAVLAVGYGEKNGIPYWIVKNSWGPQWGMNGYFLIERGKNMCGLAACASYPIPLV
inactive: [1] 0.015 | [2] -0.054 | [3] 0.052 | [4] 0 | [5] -0.062 | [6] 0.048 | [7] 0.022 | [8] -0.011 | [9] 0.047 | [10] 0.057

CUX1 isoform 3 (UniProt P39880)
inactive: [1] 0.013 | [2] 0 | [3] 0.034 | [4] -0.015 | [5] -0.008 | [6] 0.11 | [7] -0.074 | [8] 0.01 | [9] -0.003 | [10] 0.092

DHCR7 (UniProt Q9UBM7)
UniProt Q9UBM7, sequence (Q9UBM7 whole entry, looked up): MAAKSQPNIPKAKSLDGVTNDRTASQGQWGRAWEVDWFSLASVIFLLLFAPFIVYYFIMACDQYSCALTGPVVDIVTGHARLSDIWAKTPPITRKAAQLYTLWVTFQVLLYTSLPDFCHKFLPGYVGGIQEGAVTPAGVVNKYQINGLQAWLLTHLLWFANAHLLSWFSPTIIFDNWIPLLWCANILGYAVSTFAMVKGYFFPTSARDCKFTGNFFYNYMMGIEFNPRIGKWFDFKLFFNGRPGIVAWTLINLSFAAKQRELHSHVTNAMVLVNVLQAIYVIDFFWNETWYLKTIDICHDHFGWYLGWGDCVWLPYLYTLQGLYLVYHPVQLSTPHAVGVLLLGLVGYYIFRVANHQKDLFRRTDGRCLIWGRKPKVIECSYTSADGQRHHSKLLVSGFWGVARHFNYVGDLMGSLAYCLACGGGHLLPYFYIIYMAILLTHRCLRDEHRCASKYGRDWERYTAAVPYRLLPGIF
inactive: [1] 0.113 | [2] 0.041 | [3] -0.095 | [4] -0.056 | [5] 0.071 | [6] 0.022 | [7] 0.038 | [8] -0.003 | [9] -0.037
active: [10] 0.623
